Source: PubChem BioAssay
Records with an inconclusive call do not appear. The source made the active and inactive calls. Unless noted, the rule behind the calls is not given here.

How the values were obtained:
[1] = viability loss in pontine glioma line – cell-based, SU-DIPG-XVII, MIPE5.0, CellTiter-Glo, qHTS, dose response (AID 1347060; cut-off not given, nearly all actives have AC50 up to about 26 µM;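 for AC50: cells exposed to compound for 48 hours before viability readout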); details: CellTiter-Glo ATP luminescence
[2] = viability loss in pontine glioma line – cell-based, SU-DIPG-IV, MIPE4.0, CellTiter-Glo, qHTS, dose response (AID 1347063; cut-off not given, nearly all actives have AC50 up to about 30 µM;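 note: compound exposure lasted 48 hours before the viability readout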); details: CellTiter-Glo ATP luminescence
[3] = viability loss in pontine glioma line – cell-based, SU-DIPG-XIII, MIPE5.0, CellTiter-Glo, qHTS, dose response (AID 1347064; cut-off not given, nearly all actives have AC50 up to about 23 µM;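 for AC50: cells exposed to compound for 48 hours before the viability read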); details: CellTiter-Glo ATP luminescence
[4] = growth inhibition of DIPG cells – cell-based, MIPE4.0 library, CellTiter-Glo luminescence, qHTS (AID 1347066; cut-off not given, nearly all actives have AC50 up to about 30 µM;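 note: cells exposed to compound for 48 hours before readout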); details: SU-DIPG-VI viability, CellTiter-Glo ATP luminescence
[5] = JHH-DIPG-1 glioma cell viability, MIPE5.0 library, CellTiter-Glo luminescence, qHTS (AID 1347067; cut-off not given, nearly all actives have AC50 up to about 26 µM;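 note: cells exposed to compound for 48 hours before readout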); details: JHH-DIPG-1 glioma viability, CellTiter-Glo ATP luminescence
[6] = growth inhibition of DIPG cells – cell-based, MIPE5.0 library, qHTS (AID 1347068; cut-off not given, nearly all actives have IC50 up to about 30 µM;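 for IC50: cells exposed to compound for 48 hours before viability readout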); details: SU-DIPG-XXV viability
[7] = GFP-Q80 aggregate reduction, neuronal-like cells, cell-based, NGF-treated PC12, GFPQ80 (AID 1614); details: PC12 NGF-treated GFP-polyQ80 inclusion reduction;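 note: lower means fewer inclusions and 0 means no inclusions at all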
[8] = system: Neuropilin-2 / VEGF-C interaction (human); assay: small molecules blocking Neuropilin-2/VEGF-C interaction – biochemical, microplate binding format, z-score (AID 743281); details: microplate NRP2/VEGF-C binding assay; stronger effect = lower value
[9] = viability loss in pontine glioma line – cell-based, SU-DIPG-XXV, MIPE5.0, CellTiter-Glo, qHTS, dose response (AID 1347065; cut-off not given, nearly all actives have AC50 up to about 26 µM;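 note: cells exposed to compound for 48 hours before ATP readout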); details: CellTiter-Glo ATP luminescence
[10] = compounds altering HSF1 focus formation in cells – imaging, Selleck Cancer Library (AID 1347162; in the data active = plate-normalised HSF1 focus index below about 0.46); details: human cells, HSF1 nuclear foci imaging, at 10 µM; SSMD: measured here: HSF1 foci SSMD mean; cell count: measured here: cell number; plate-normalised HSF1 focus index: stronger effect = lower value
[11] = biological target: ATP-dependent translocase ABCB1 (Homo sapiens) (UniProt P08183); assay: P-glycoprotein substrate transport blockade – cell-based (AID 377; in the data active = fluorescence slope change above about 50%); details: MDR1-expressing cells, fluorescent substrate accumulation slope; stronger effect = higher value; concentration not given here
[12] = viability loss in pontine glioma line – cell-based, JHH-DIPG-1, MIPE4.0, CellTiter-Glo, qHTS, dose response (AID 1347062; cut-off not given, nearly all actives have AC50 up to about 27 µM;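 for AC50: cells exposed to compound for two days before readout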); details: JHH-DIPG-1 viability, CellTiter-Glo ATP luminescence
[13] = viability loss in pontine glioma line – cell-based, SU-DIPG-XIII, MIPE4.0, CellTiter-Glo, qHTS, dose response (AID 1347061; cut-off not given, nearly all actives have AC50 up to about 37 µM;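 note: cells exposed to compound for 48 hours before readout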); details: CellTiter-Glo ATP luminescence
[14] = system: Aerobactin synthetase IucA (Klebsiella pneumoniae); assay: inhibition of K. pneumoniae IucA enzyme – biochemical, Tocris library, absorbance (AID 1345561); details: purified IucA enzyme assay, absorbance (OD) read-out; stronger effect = lower value;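 tested at 8 µM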;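 note: 100% = enzyme without compound and 0% = no enzyme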
[15] = compounds altering circadian rhythm period length – cell-based, LOPAC library, luminescence reporter (AID 2774); details: circadian reporter cells, at 7 µM, actives lie on both sides;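 note: values are relative to mean of DMSO wells on each plate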
[16] = system: Hepatitis C virus NS3 helicase; assay: blockers of NS3h binding to ssDNA – biochemical, fluorescence polarization, LOPAC1280 library, primary screen (AID 687035; in the data active = inhibition above about 37%); details: Purified HCV NS3 helicase, Cy5-dT15 ssDNA binding fluorescence polarization; stronger effect = higher value; concentration not given here
[17] = compounds altering Cy5-DNA-NS3h complex signal – biochemical, LOPAC1280, artefact control for HCV NS3 helicase inhibitor project (AID 687037); details: Cy5-DNA-NS3h complex fluorescence interference counterscreen
[18] = blockers of cellular phospholipid synthesis – cell-based, LOPAC library, screen 4, primary screen (AID 1347384); details: animal cells, phospholipid biosynthesis inhibition screen; at 10 µM

Chain of ATP-dependent translocase ABCB1 (Homo sapiens) (P08183 whole entry, looked up): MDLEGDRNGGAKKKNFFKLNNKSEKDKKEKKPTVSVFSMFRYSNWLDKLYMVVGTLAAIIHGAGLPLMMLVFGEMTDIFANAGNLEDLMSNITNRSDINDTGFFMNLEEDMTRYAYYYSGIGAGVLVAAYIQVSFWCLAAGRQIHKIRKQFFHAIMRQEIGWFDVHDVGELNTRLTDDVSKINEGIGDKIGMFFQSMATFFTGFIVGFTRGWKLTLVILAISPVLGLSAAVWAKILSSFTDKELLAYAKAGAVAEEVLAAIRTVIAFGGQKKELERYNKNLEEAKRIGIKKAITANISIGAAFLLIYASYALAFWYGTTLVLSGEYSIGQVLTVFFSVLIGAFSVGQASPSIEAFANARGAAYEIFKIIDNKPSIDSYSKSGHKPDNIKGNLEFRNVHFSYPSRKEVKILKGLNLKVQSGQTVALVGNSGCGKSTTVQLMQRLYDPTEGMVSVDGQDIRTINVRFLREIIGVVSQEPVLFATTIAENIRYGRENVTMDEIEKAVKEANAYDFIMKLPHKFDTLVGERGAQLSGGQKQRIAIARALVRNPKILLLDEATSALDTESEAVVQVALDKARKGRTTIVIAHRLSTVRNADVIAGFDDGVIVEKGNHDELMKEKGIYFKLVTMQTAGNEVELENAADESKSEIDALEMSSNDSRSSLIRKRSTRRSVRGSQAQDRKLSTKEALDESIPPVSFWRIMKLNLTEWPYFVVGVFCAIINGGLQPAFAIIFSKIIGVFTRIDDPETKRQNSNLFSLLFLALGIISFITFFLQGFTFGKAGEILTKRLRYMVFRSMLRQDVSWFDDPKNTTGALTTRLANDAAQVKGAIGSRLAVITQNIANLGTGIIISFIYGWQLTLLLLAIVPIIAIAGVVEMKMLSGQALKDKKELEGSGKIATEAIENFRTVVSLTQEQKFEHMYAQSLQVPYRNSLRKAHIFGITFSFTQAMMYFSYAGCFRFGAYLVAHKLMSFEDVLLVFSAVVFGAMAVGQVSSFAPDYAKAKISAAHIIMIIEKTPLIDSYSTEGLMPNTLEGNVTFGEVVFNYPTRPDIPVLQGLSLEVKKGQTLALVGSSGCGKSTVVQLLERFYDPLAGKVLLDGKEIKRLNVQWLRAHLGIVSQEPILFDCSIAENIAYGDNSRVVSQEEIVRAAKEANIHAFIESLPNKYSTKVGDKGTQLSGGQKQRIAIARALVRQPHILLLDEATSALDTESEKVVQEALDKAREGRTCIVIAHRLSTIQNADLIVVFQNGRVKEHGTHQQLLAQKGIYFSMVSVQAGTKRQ

Cc1cccc(CN2CCN(C(c3ccccc3)c3ccc(Cl)cc3)CC2)c1 (configuration not stated)
active: AC50 [1] 23.5 µM | AC50 [2] 18.7 µM | AC50 [3] 20.9 µM | AC50 [4] 20.9 µM | AC50 [5] 16.6 µM | IC50 [6] 23.5 µM

CCCN(CCC)S(=O)(=O)c1ccc(C(=O)O)cc1
2: inclusion score [7]

O=C1[C@H](CC[C@H](O)c2ccc(F)cc2)[C@@H](c2ccc(O)cc2)N1c1ccc(F)cc1
0.185: SSMD [10]
6580: cell count [10]
inactive: z-score [8] -0.399 | outcome [1] | outcome [6] | plate-normalised HSF1 focus index [10] 1.01
active: AC50 [9] 20.9 µM

CC(=O)[C@H]1CC[C@H]2[C@@H]3C[C@H](C)C4=CC(=O)CC[C@]4(C)[C@H]3[C@@H](O)C[C@]12C
active: fluorescence slope change [11] 55.7%

COc1cc([C@@H]2c3cc4c(cc3[C@H](O)[C@H]3COC(=O)[C@H]23)OCO4)cc(OC)c1OC
active: AC50 [1] 0.0417 µM | AC50 [12] 0.0743 µM | AC50 [3] 0.0295 µM | AC50 [9] 0.0468 µM | AC50 [5] 0.0295 µM | IC50 [6] 0.0525 µM
inactive: outcome [2]

CC(C)C1CCC(C(=O)N[C@H](Cc2ccccc2)C(=O)O)CC1 (some centres not stated)
inactive: z-score [8] -0.458 | outcome [1] | outcome [13] | outcome [12] | outcome [2] | outcome [3] | outcome [9] | outcome [4] | outcome [5] | outcome [6]

Cc1cccc(Nc2ccncc2S(=O)(=O)NC(=O)NC(C)C)c1
inactive: z-score [8] 0.676 | outcome [13] | outcome [12] | outcome [2] | outcome [4]

CC(C)(C)NC[C@H](O)COc1nsnc1N1CCOCC1
inactive: remaining activity [14] 95.7%

Cc1ccc(O)c([C@H](CCN(C(C)C)C(C)C)c2ccccc2)c1
inactive: z-score [8] -0.0447

C[C@]12CCC(=O)C=C1CC[C@@H]1[C@@H]2C(=O)C[C@@]2(C)[C@H]1CC[C@]2(O)C(=O)CO
inactive: fluorescence slope change [11] 29.4% | period change [15] -0.215 h | inhibition [16] 1% | fluorescence ratio (interference) [17] 1 | z-score [8] 0.291 | outcome [18]

CN(C)CC/C=C1\c2ccccc2COc2ccccc21
active: fluorescence slope change [11] 109%
inactive: period change [15] 0.025 h | inhibition [16] -5% | fluorescence ratio (interference) [17] 1 | outcome [18]

c1ccc(-c2ccc(C(c3ccccc3)n3ccnc3)cc2)cc1 (configuration not stated)
inactive: z-score [8] -0.348

Cc1cccc(Nc2ccccc2C(=O)O)c1C
1.5: inclusion score [7]

CC(C)Oc1ccc2c(=O)c(-c3ccccc3)coc2c1
inactive: z-score [8] 0.0143 | outcome [1] | outcome [13] | outcome [12] | outcome [2] | outcome [4] | outcome [5] | outcome [6]

CC(=O)OCC[N+](C)(C)C
2: inclusion score [7]

COc1ccc([C@@H]2Sc3ccccc3N(CCN(C)C)C(=O)[C@@H]2OC(C)=O)cc1
active: fluorescence slope change [11] 71.5%
inactive: period change [15] 0.035 h | inhibition [16] -1% | fluorescence ratio (interference) [17] 1.1 | remaining activity [14] 113% | outcome [1] | outcome [3] | outcome [9] | outcome [5] | outcome [6] | outcome [18]

CN[C@@H]1[C@H](O)[C@H](NC)[C@H]2O[C@@]3(O)C(=O)C[C@@H](C)O[C@H]3O[C@@H]2[C@H]1O
1.5: inclusion score [7]
active: fluorescence slope change [11] 67% | AC50 [13] 4.69 µM | AC50 [12] 1.05 µM | AC50 [2] 0.332 µM | AC50 [4] 1.48 µM

CCCCCCCCCCC[C@@H](C[C@@H]1OC(=O)[C@H]1CCCCCC)OC(=O)[C@H](CC(C)C)NC=O
inactive: z-score [8] -1.43 | remaining activity [14] 84.7%

CC[C@H](C)C(=O)O[C@H]1C[C@H](O)C=C2C=C[C@H](C)[C@H](CC[C@@H](O)C[C@@H](O)CC(=O)O)[C@H]21
inactive: z-score [8] 0.492 | remaining activity [14] 123% | outcome [13] | outcome [2] | outcome [3] | outcome [5] | outcome [6]
active: AC50 [1] 23.5 µM

OCCN1C[C@H](O)[C@@H](O)[C@H](O)[C@H]1CO
inactive: z-score [8] -1.24 | outcome [1] | outcome [13] | outcome [12] | outcome [2] | outcome [9] | outcome [4] | outcome [5] | outcome [6]

C[C@]12CCC(=O)C=C1CC[C@@H]1[C@@H]2[C@@H](O)C[C@@]2(C)[C@H]1CC[C@]2(O)C(=O)COC(=O)CCC(=O)O
inactive: period change [15] -0.475 h

CCCSc1ccc2nc(NC(=O)OC)[nH]c2c1
active: fluorescence slope change [11] 97.2%

C[C@H](CCC(=O)O)[C@H]1CC[C@H]2[C@@H]3C(=O)C[C@@H]4CC(=O)CC[C@]4(C)[C@H]3CC(=O)[C@]12C
active: fluorescence slope change [11] 97.9%
inactive: z-score [8] -0.00555

c1ccc2c(CC3=NCCN3)cccc2c1
1.5: inclusion score [7]

Cc1onc(-c2ccccc2)c1-c1ccc(S(N)(=O)=O)cc1
inactive: z-score [8] 0.865 | outcome [1] | outcome [3] | outcome [9] | outcome [5] | outcome [6]

Nc1nc2ncc(CNc3ccc(C(=O)N[C@@H](CCC(=O)O)C(=O)O)cc3)nc2c(=O)[nH]1
1.5: inclusion score [7]
inactive: fluorescence slope change [11] 5.4%

CCS(=O)(=O)CCn1c([N+](=O)[O-])cnc1C
inactive: fluorescence slope change [11] 11.6% | z-score [8] -0.45

C[C@]12CCC(=O)C=C1CC[C@@H]1[C@@H]2[C@@H](O)C[C@@]2(C)[C@H]1CC[C@]2(O)C(=O)CO
inactive: period change [15] -0.16 h | inhibition [16] -3% | fluorescence ratio (interference) [17] 1 | outcome [1] | outcome [12] | outcome [3] | outcome [9] | outcome [4] | outcome [5] | outcome [6] | plate-normalised HSF1 focus index [10] 1.13 | outcome [18]
2.5: SSMD [10]
6980: cell count [10]

CCC(=O)O[C@]1(C(=O)CCl)[C@@H](C)C[C@H]2[C@@H]3CCC4=CC(=O)C=C[C@]4(C)[C@@]3(F)[C@@H](O)C[C@@]21C
inactive: outcome [1] | outcome [13] | outcome [12] | outcome [3] | outcome [4] | outcome [5]
